# Measurements from PubChem BioAssay (NCI).
# The panel holds about 79,000 compounds, 15% with a hit somewhere; the sample as a whole holds those more often. Values without a mark were called inactive. The source made the active and inactive calls. Cut-off read from the data, not from the text of the source: active = growth inhibition above about 70%; inactive = the rest.
# What was measured:
# [1] = NCI Yeast Anticancer Drug Screen. Data for the rad50 strain (AID 155);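 note: 0% = growth of vehicle-only cultures of the same strain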; conditions: S. cerevisiae rad50 strain growth inhibition; at 50.0 µM; hits give high values
# Method in brief: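 Inhibition values express reduced yeast growth in compound-treated cultures relative to vehicle-treated controls.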
# [2] = NCI Yeast Anticancer Drug Screen. Data for the mec2-1 strain (AID 157); conditions: S. cerevisiae mec2-1 strain, at 50.0 µM, hits give high values
# Method in brief: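 Cells of the genetically defined mec2-1 yeast strain are incubated with test compound. Inhibition of growth is calculated against vehicle-treated controls.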
# [3] = NCI Yeast Anticancer Drug Screen. Data for the sgs1 mgt1 strain (AID 161);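 note: 0% = growth of cultures given vehicle only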; conditions: S. cerevisiae sgs1 mgt1 strain, at 50.0 µM, hits give high values
# Method in brief: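 Mutant yeast exposed to compound; growth scored against vehicle-only wells.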
# [4] = NCI Yeast Anticancer Drug Screen. Data for the cln2 rad14 strain (AID 165);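 note: 0% = growth equal to vehicle treated cultures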; conditions: S. cerevisiae cln2 rad14 strain, at 50.0 µM, hits give high values
# Method in brief: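 The screen exposed genetically defined yeast (cln2 rad14) to test compounds and scored growth inhibition relative to vehicle-treated controls.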
# [5] = NCI Yeast Anticancer Drug Screen. Data for the bub3 strain (AID 167); conditions: S. cerevisiae bub3 mutant strain, at 50.0 µM, hits give high values
# Method in brief: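 Steps: expose the mutant yeast strain to compound; grow alongside vehicle-treated cultures; measure growth; express inhibition against the vehicle cultures.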
# [6] = NCI Yeast Anticancer Drug Screen. Data for the mlh1 rad18 strain (AID 175); conditions: S. cerevisiae mlh1 rad18 strain growth inhibition; at 50.0 µM; hits give high values
# Method in brief: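 Compound-treated yeast growth, normalised to vehicle controls. Strain bears defined DNA repair mutations.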
Structure (SMILES),growth inhibition [1],growth inhibition [2],growth inhibition [3],growth inhibition [4],growth inhibition [5],growth inhibition [6]
N#Cc1ccc(CCc2ccc(Cl)cc2)cc1,-6.85%,-17.2%,-6.9%,-41.1%,1.3%,-9.8%
CCCC(CC)C(=O)NC(N)=O (stereo unspecified),-7.2%,-5.9%,-7.8%,-8.55%,-20.2%,8.7%
O=c1c(SCc2ccccc2Cl)c(SCc2ccccc2Cl)cnn1-c1ccccc1,10.7%,-3.05%,12.6%,23.4%,7.15%,1.45%
O=C1/C(=C/c2ccccc2)N=C(c2ccccc2)N1n1c(-c2ccccc2)nc2ccccc2c1=O,7.5%,0.35%,24.4%,17.8%,-4.05%,21.8%
CCOC(=O)C1CC(=O)NC(N)=N1 (stereo unspecified),-12.6%,-29.4%,-13.6%,-7.95%,-8.2%,-14.2%
S=c1cc(-c2ccccc2)oc2ccccc12,9.35%,10.8%,-1.1%,6.85%,4.85%,-2.8%
CC1=C(C(=O)Nc2ccccc2C)C(c2ccc(C3C(C(=O)Nc4ccccc4C)=C(C)NC(C)=C3C(=O)Nc3ccccc3C)cc2)C(C(=O)Nc2ccccc2C)=C(C)N1,65.7%,65%,61.2%,47.8%,21.6%,84.6% (active)
CCCCCCCCCCCC(=O)NC(=S)Nc1ccc(N(C)C(C)=O)cc1,90.5% (active),92.8% (active),92.5% (active),87.6% (active),90% (active),91.9% (active)
COc1cccc2c1C(=O)C1(O)CCCCC21 (stereo unspecified),-55.8%,-41.6%,-65.3%,-21.4%,-59.5%,-25.7%
COc1ccccc1C(O)C(C)(C)C (stereo unspecified),50.9%,2.45%,7.5%,8.9%,8.4%,28.9%
CCCCCC/C(CC(=O)CCC(=O)NCCc1ccccc1)=N\NC(=O)c1ccc2ccccc2c1O,25%,20.2%,32.6%,-49.2%,2.5%,45.5%
Cc1ccc(NC(=O)CCCC(=O)CC(=O)c2ccc(Br)cc2)cc1,-0.4%,-14.9%,-40.4%,-26.2%,-12.2%,-24.6%
CCOC(=O)CCc1ccco1,3.15%,-5.7%,-4.45%,4.15%,9.1%,15.2%
Cc1cc(C)cc(C(=O)OC2CCCC2)c1,1.2%,0.35%,-3.85%,4.5%,-5.2%,22.9%
O=C1Cc2nc(CO)c(CO)c(CO)c2CO1,-43%,-34.6%,-72.7%,-2.85%,-37%,-47%
Cn1c2c(c3ccccc31)C(=O)CC2(C)C,-5.6%,-4.8%,-2.35%,-18.2%,-30.6%,2.15%
CCCCNC(=O)C1C(=O)N(CCCC)C(=O)/C1=N\N (stereo unspecified),-1.45%,26.4%,8.5%,56.3%,0.35%,12.8%
Cc1cccc(-c2nc3sc(-c4cccc(C)n4)nc3s2)n1,-9.7%,3.05%,-13.3%,-29.6%,4.05%,-16.3%
O=C1NC(=O)C(c2ccc(Cl)cc2)(c2cccc(Cl)c2)N1 (stereo unspecified),11.1%,-16.5%,18.3%,-11.8%,5.9%,-5.9%
CC[C@@]1(O)C[C@H](OC2CC(N(C)C)C(OC3CC(O)C(OC4CC(O)C(O)C(C)O4)C(C)O3)C(C)O2)c2c(cc3c(c2O)C(=O)c2c(O)ccc(O)c2C3=O)[C@H]1C(=O)OC (stereo partly specified),-25.1%,-14.8%,-35%,4.3%,1.95%,7.45%
C=CC(=O)OCc1ccc(OC)cc1,30.1%,32.2%,28.9%,14.2%,5.95%,29.5%

Structure (SMILES),growth inhibition [1],growth inhibition [2],growth inhibition [3],growth inhibition [4],growth inhibition [5],growth inhibition [6]
CC(=O)N(c1ccc(NC(=O)c2ccc(N3C(=O)c4ccccc4C3=O)cc2[N+](=O)[O-])cc1)c1cc[n+](C)cc1,-13.8%,2.3%,-1%,9.35%,-5.1%,3.75%
C/C(CC(=O)N(C(C)C)C(C)C)=N\NC(=O)c1ccncc1,-3.45%,-12.3%,-18.9%,18.7%,-10.7%,13.8%
COC(=O)/N=c1\cc(N2CC=CCC2)nc(N)n1O,-5.85%,-10.7%,-21.2%,18.9%,-10.8%,5.4%
O=C1CN(c2ccccc2)CC(=O)N2C(c3ccccc3)CCCN12 (stereo unspecified),22.3%,1.65%,-6.05%,26.2%,24.4%,3.35%
CCOC(=O)C1=NN(c2ccc(C)cc2)C2=CC(C)=NN(C)C(=S)N21,-18.1%,-7.3%,-21.8%,-13.6%,7.1%,-49.3%
CC(=O)Oc1ccc2cc(Br)ccc2c1N(C(C)=O)C(C)=O,13.1%,-7.35%,10.8%,-66.5%,24.6%,-1.85%
C=C(C)C1CCC2(C)CC3C(=C)CC(O)C(O)C3(C)CCC12 (stereo unspecified),48.2%,88.8% (active),90.8% (active),90% (active),90.2% (active),89.5% (active)
C(=C\C1OCCO1)/c1ccccc1,14.4%,0.45%,7.25%,-2.4%,18.1%,-3%
CCCNC(=O)CCC(=O)NS(=O)(=O)c1ccc(Cl)cc1,-14.4%,-3.05%,16.5%,-16.4%,16.1%,7.15%
CCC(NC(C)c1ccccc1)C(O)c1ccc(OCc2ccccc2)c(OCc2ccccc2)c1 (stereo unspecified),88.6% (active),91.5% (active),92.3% (active),91.3% (active),91.5% (active),87.7% (active)
O=C1NCCCCCC1S(=O)c1ccccc1 (stereo unspecified),-7.8%,-10.2%,-8.5%,28.6%,-11.8%,-11.8%
CCC(CC)(CC#N)C1CCCCC1,-0.8%,-0.35%,-0.6%,-13.8%,-3.15%,-8.2%
CCc1ccc[n+](CCc2c[nH]c3ccccc23)c1,-13%,-0.45%,-10%,1.35%,1.35%,-10.5%
COc1ccccc1NC(=O)/C(Cc1nc2ccc([N+](=O)[O-])cc2[nH]c1=O)=N\NC(=O)C[N+](C)(C)C,31.6%,23.4%,7.3%,-26.2%,25.4%,13.2%
CC(=O)n1ccc(=O)[nH]c1=O,8.9%,0.2%,0.45%,-38.8%,-11.9%,16.4%
O=[N+]([O-])c1ccc(Cl)c(F)c1Cl,-13%,-17.1%,-0.2%,5.15%,-3.9%,-12.2%
CC1CCC(Oc2nc3c(c(=O)n(C)c(=O)n3C)n2C)CC1 (stereo unspecified),-4.75%,-2.85%,-14.8%,2%,-8.7%,-12.5%
CCN(CC)c1nc(=O)c(C(=O)C(C)(C)C)c(C(C)(C)C)o1,-14.9%,-39%,-34.1%,-11.8%,-9.15%,-17.1%
CCOC(=O)Oc1ccc(C(=O)NCCC(C)C)cc1OCC,-11.8%,-10.3%,-8.1%,-69.2%,25.8%,-6.8%
CC(=O)[O-].O=S(=O)(Nc1ncccn1)c1ccc(N=Cc2ccccc2O)cc1.O=S(=O)(Nc1ncccn1)c1ccc(N=Cc2ccccc2O)cc1.[Co+2],25.4%,23.2%,26.6%,27.7%,32.2%,25.1%
